Most compounds without a hit are left out; they make up all but 1.8% or so of the library.
Beta apoptosis – blocks beta cell apoptosis. INS-1E cytokine-induced death, ATP luminescence, 48 h; percent of positive-control rescue, neutral wells zero. protection from apoptosis, % (concentration not given with the values). actives 0.8% (n = 300,000). AID 435005;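 active = Every replicate reaches about 75%, or at least half do and their mean reaches it too, limit read from the data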;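 note: 0% = cytokine-treated negative control wells and 100% = positive control rescue; higher means more ATP so stronger rescue from cytokine killing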
Jurkat NFkB inh – inhibitors of the PMA/ionomycin-induced NF-kB reporter in Jurkat cells | PMA/ionomycin-induced NF-kB luciferase reporter, luminescence | inhibition, % at 4 µM | actives 0.53% (n = 330,000) | AID 435003; in the data active = inhibition above about 50%
697 NFkB inh – lowers PMA/ionomycin-induced NF-kB signal in 697 B cells | 697 B-cell NF-kB luciferase reporter, 16 h | AID 435022 | inhibition, % at 4 µM | actives 0.33% (n = 330,000); in the data active = inhibition above about 35%
Gli-Sufu antag – Gli-Sufu pathway antagonism; Sufu-KO-LIGHT fibroblasts, Gli luciferase reporter luminescence; inhibition, % at 5 µM; actives 0.74% (n = 340,000);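 active = inhibition above about 55%, limit read from the data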;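 note: 0% = DMSO-treated cells and 100% = wells with medium but no cells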
Jurkat NFkB conf – inhibitors of the PMA/ionomycin-induced NF-kB reporter in Jurkat cells, retest; shares compounds with Jurkat NFkB inh; Jurkat NF-kB luciferase, 16 h; inhibition, % at 4 µM; actives 27% (n = 2,700); AID 435020;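 active = inhibition reaching about 45% at 4 µM in either replicate, limit read from the data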;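 note: plate controls were PMA/ionomycin stimulated DMSO wells for no effect and unstimulated DMSO wells for full effect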
An asterisk follows results filed as active; · = no result given.

SMILES	Beta apoptosis	Jurkat NFkB inh	697 NFkB inh	Gli-Sufu antag	Jurkat NFkB conf
CCOC(=O)c1cc(CC)sc1NC(=O)c1ccc2c(c1)OCCO2	-3	-23	-7	2	·
CC(C)/C=C/C(=O)N1CCC(N2CCC(C(=O)NCc3ccccn3)CC2)CC1	-7	-5	1	9	·
CCN(CC)c1ccc(NC(=O)CSc2nc(C3CC3)nc3ccccc23)cc1C	7	59*	-16	-8	10
COc1cc(C(=O)COC(=O)c2c(C)noc2C)cc(OC)c1OC	-1	-163	23	6	4
Cc1ccc(S(=O)(=O)NCc2ccccn2)c(C)c1C	·	-20	-41	-1	·
NC(=O)c1ccccc1OC1CCC1	-7	3	24	2	·
CC1CCC2(CC1)NC(=O)N(CC(=O)NC(C)c1ccc(F)c(F)c1)C2=O (configuration not stated)	-5	-14	-3	-28	·
COc1ccccc1C(=O)Nc1ccc2c(c1)nc(CCNC(=O)c1ccccc1)n2C	13	54*	-28	-33	29
CCCN(CC(=O)Nc1ccccc1C)C(=O)c1ccc(N2CCCCC2)c([N+](=O)[O-])c1	·	15	14	3	·
CCOC(=O)c1c(C)[nH]c(C)c1C(=O)CSc1nncs1	-10	-13	13	2	·
Cc1ccc(C(=O)Nc2cccc(C(=O)O)c2)cc1	7	73*	17	-133	60*
COC(=O)C(CCSC)NC(=O)/C=C/c1ccc(OC)cc1 (configuration not stated)	2	6	4	-17	·
O=C(/C=C/c1cccc([N+](=O)[O-])c1)n1cnc2ccccc21	·	71*	-43	16	40
CCOC(=O)Nc1ccc2c(c1)OCO2	4	-30	-54	-41	·
CCOc1ccc(S(=O)(=O)N/N=C(\C)c2ccc(OC)cc2OC)cc1	·	1	17	-5	·
CC(=O)N1CCc2cc(S(=O)(=O)N3c4ccccc4CC3C)ccc21 (configuration not stated)	12	53*	-72	0	18
O=C(O)C[C@H]1c2cc(F)ccc2S(=O)(=O)N1C1CCCC1	-3	11	19	-4	·
COc1ccc(CC(=O)NC(=S)Nc2ccc(S(N)(=O)=O)cc2)cc1	-2	1	5	0	·
O=C(CN1CCOCC1)Nc1ncc(Cc2ccccc2Cl)s1	·	-4	-9	-2	·
CN(CCOc1ccc(Cl)cc1)C(=O)c1cc(S(=O)(=O)N2CCOCC2)ccc1N1CCCC1	6	-4	10	11	·
CCOc1ccc(-c2[nH]ncc2-c2ccc(OC)c(OC)c2)c(O)c1	24	63*	-57	0	57*
CCN(CC(=O)Nc1ccccc1-c1ccccc1)Cc1nc2ccccc2c(=O)[nH]1	-3	24	11	-6	·
CC(=O)Nc1ccc(S(=O)(=O)N2c3ccc(F)cc3CCC2C)cc1 (configuration not stated)	15	57*	-21	-1	42
COc1ccc(C(=O)C2CCCN(Cc3ccc4c(c3)OCCO4)C2)cc1F (configuration not stated)	-1	-12	15	-2	·
Cc1cccnc1NC(=O)c1ccc(Cl)c(S(=O)(=O)N2CCCC2)c1	-3	9	9	-11	·
SMILES	Beta apoptosis	Jurkat NFkB inh	697 NFkB inh	Gli-Sufu antag	Jurkat NFkB conf
Nc1ccccc1C#CC(=O)c1ccccc1	91*	52*	-109	-10	13
CN(C)c1ccc(C(=O)Nc2nc3c(s2)CCCC3)cc1	7	-194	-186	-118	-117
O=C(Nc1ccc2c(c1)OCCO2)Nc1ccc2c(c1)OCO2	-5	-185	-215	-84	-93
CCOc1cccc(/C=N/Nc2ccc(S(=O)(=O)N(CC)CC)cn2)c1O	117*	60*	-34	90*	46
CCCCCc1cc(=O)oc2c(C(CCN3CCCCC3)c3ccc(OC)cc3)c(OC)cc(OC)c12 (configuration not stated)	47	-1	12	24	·
CCCCCCCCn1c2c(c(=N)c3ccccc31)CCC2	·	99*	26	91*	69*
O=C(c1cc(-c2ccncc2)nc2c(Cl)cccc12)N1CCN(c2ccccc2F)CC1	-4	60*	1	·	36
COc1ccc(NC(=O)c2nc(C)c(C3(C)CC(c4ccccc4)=NO3)s2)cc1 (configuration not stated)	45	55*	-14	-3	37
Cc1ccc(CNC(=O)c2cc(S(=O)(=O)N3CCOCC3)cn2C)cc1	-1	-3	3	-10	·
COc1cccc(C2(O)CCN(CC(=O)NCC3CC3)CC2)c1	-5	1	9	-4	·
COc1ccc(NC(=O)c2nc[nH]c2C(=O)Nc2ccccc2C)cc1	-8	53*	-23	3	12

Source: PubChem
